# According to article PMC7862700, “An all-to-all approach to the identification of sequence-specific readers for epigenetic DNA modifications on cytosine”:
# Tests used:
# Test in all cases: DAPPL (digital affinity profiling via proximity ligation, sequencing); 10 mM Tris-HCl pH 7.5, 50 mM NaCl, 1 mM DTT, 4% glycerol, room temperature, 30 min; GST-TFs on glutathione beads, 16-mer random dsDNA library, 0.1% formaldehyde crosslink after washing; high values mean tight binding
# FLI1 = molecular target: T1, FLI1 (Homo sapiens, UniProt Q01543 1-452); details: protein: recombinant; tags: N-terminal GST; dsDNA, one strand shown
# T1 sequence: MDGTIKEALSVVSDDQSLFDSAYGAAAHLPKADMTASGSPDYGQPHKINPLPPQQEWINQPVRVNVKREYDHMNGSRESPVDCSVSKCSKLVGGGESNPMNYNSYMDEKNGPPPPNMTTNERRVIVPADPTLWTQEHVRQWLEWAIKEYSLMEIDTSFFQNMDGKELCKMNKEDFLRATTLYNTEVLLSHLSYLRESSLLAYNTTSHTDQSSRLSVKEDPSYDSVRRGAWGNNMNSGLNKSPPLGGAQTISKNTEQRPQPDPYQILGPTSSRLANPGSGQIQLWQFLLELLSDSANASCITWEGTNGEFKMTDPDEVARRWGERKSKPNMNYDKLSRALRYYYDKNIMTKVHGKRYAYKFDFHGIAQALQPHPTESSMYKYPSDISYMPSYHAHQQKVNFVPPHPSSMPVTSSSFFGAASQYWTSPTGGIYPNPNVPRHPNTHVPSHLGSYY
# Procedure, shortened: (§1)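 In yeast, human transcription factors were expressed with a GST fusion, then pulled down on glutathione beads and given DNA barcodes. Pooled with a tag-only sample, they were exposed to 200 nmole of a 16-mer random double-stranded DNA library (Tris/NaCl/DTT/glycerol buffer, room temperature, 30 min), washed, crosslinked with 0.1% formaldehyde, proximity-ligated using BsaI/T4 ligase for 1 h at 37 °C, PCR-amplified and read on an Illumina NextSeq500. Each hexamer's frequency of reads for a factor, divided by the matching frequency for the tag-only sample, gives the binding signal.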
# ELK1 = molecular target: T2, ELK1 (Homo sapiens, UniProt P19419 1-428); details: protein: recombinant; tags: N-terminal GST; dsDNA, one strand shown
# T2 sequence: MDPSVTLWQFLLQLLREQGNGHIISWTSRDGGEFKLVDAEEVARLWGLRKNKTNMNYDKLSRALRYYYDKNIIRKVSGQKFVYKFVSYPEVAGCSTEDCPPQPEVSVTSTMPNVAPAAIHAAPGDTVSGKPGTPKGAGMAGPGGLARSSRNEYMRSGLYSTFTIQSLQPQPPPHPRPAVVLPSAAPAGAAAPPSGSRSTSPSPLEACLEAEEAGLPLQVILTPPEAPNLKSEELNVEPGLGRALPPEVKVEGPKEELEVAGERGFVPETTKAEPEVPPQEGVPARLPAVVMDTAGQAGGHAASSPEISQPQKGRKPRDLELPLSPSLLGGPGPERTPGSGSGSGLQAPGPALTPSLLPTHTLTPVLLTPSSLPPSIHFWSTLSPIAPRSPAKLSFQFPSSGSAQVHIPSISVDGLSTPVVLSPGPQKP
# Procedure, shortened: as §1
# GABPA = molecular target: T3, GABPA (Homo sapiens, UniProt Q06546 1-454); details: protein: recombinant; tags: N-terminal GST; dsDNA, one strand shown
# T3 sequence: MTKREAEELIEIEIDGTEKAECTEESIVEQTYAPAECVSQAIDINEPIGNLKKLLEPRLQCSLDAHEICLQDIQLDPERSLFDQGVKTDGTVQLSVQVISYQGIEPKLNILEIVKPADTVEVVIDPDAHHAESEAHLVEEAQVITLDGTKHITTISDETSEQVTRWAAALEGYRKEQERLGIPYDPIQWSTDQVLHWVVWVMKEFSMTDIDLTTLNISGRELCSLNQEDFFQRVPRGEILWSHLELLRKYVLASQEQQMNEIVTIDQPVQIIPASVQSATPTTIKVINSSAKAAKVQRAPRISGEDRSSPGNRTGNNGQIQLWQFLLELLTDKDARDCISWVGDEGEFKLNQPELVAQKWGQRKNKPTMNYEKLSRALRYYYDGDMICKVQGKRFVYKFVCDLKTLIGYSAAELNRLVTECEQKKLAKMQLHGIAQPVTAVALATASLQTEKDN
# Procedure, shortened: as §1
# ERG = molecular target: T4, ERG (Homo sapiens, UniProt P11308 1-479); details: protein: recombinant; tags: N-terminal GST; dsDNA, one strand shown
# T4 sequence: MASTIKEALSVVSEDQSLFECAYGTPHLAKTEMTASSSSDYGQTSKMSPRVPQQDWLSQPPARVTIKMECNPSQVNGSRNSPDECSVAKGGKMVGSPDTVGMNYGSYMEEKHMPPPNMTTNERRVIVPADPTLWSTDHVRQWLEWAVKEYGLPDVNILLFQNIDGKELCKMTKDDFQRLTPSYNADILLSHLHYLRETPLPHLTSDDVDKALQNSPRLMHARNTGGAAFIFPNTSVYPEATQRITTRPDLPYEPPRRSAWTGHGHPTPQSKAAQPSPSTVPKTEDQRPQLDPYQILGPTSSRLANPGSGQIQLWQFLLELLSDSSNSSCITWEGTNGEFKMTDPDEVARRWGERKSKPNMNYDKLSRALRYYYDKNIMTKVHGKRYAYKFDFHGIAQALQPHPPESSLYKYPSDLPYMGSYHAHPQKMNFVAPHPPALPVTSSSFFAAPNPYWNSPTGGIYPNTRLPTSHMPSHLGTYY
# Procedure, shortened: as §1
# ELF1 = ELF1 (Homo sapiens, UniProt P32519 1-619); details: protein: recombinant; tags: N-terminal GST; dsDNA, one strand shown
# ELF1, sequence (P32519 whole entry): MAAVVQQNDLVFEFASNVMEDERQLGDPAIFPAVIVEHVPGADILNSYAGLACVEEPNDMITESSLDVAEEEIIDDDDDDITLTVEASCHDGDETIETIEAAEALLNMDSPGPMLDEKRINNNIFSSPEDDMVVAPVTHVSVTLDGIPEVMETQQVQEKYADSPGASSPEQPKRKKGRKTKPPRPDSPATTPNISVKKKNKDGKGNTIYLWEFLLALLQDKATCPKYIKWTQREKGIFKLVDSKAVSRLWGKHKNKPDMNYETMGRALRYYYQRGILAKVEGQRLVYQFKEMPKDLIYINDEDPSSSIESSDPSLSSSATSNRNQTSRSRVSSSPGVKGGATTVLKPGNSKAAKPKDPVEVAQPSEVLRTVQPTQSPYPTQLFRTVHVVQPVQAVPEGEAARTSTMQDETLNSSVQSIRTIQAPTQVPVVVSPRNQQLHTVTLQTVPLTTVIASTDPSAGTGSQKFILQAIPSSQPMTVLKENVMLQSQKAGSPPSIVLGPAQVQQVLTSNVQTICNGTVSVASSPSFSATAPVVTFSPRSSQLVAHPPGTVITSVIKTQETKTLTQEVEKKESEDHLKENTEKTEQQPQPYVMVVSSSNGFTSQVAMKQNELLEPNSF
# Procedure, shortened: as §1
# EHF = molecular target: T5, EHF (Homo sapiens, UniProt Q9NZC4 1-300); details: protein: recombinant; tags: N-terminal GST; dsDNA, one strand shown
# T5 sequence: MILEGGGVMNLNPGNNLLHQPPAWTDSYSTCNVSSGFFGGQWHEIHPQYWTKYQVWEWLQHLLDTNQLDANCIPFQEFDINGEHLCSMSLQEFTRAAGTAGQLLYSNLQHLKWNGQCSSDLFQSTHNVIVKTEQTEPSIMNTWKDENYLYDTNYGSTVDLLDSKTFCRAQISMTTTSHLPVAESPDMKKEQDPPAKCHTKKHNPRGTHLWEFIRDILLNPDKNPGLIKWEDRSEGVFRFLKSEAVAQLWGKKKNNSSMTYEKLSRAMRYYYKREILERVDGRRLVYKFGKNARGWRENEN
# Procedure, shortened: as §1
# SPI1 = SPI1 (Homo sapiens, UniProt P17947 1-270); details: protein: recombinant; tags: N-terminal GST; dsDNA, one strand shown
# Procedure, shortened: as §1
# SPIB = SPIB (Homo sapiens, UniProt Q01892 1-262); details: protein: recombinant; tags: N-terminal GST; dsDNA, one strand shown
# SPIB, sequence (Q01892 whole entry): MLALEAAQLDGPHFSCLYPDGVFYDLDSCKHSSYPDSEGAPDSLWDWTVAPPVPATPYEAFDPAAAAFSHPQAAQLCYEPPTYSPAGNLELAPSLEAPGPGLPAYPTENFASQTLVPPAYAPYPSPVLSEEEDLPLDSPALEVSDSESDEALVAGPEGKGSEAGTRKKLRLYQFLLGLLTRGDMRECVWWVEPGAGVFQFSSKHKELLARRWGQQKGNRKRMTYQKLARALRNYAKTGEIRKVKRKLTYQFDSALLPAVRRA
# Procedure, shortened: as §1
# ELK3 = molecular target: T6, ELK3 (Homo sapiens, UniProt P41970 1-407); details: protein: recombinant; tags: N-terminal GST; dsDNA, one strand shown
# T6 sequence: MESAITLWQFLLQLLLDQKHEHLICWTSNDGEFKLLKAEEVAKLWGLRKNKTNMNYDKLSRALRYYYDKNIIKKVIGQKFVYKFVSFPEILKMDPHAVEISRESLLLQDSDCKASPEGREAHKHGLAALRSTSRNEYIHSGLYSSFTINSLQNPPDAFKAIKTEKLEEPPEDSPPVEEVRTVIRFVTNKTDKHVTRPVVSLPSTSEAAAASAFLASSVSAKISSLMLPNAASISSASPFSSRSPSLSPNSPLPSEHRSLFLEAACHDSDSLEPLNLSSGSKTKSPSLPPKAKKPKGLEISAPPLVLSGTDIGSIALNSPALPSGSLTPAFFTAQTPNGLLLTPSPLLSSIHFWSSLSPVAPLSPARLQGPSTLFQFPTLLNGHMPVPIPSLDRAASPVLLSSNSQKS
# Procedure, shortened: as §1
# FEV = molecular target: T7, FEV (Homo sapiens, UniProt Q99581 1-238); details: protein: recombinant; tags: N-terminal GST; dsDNA, one strand shown
# T7 sequence: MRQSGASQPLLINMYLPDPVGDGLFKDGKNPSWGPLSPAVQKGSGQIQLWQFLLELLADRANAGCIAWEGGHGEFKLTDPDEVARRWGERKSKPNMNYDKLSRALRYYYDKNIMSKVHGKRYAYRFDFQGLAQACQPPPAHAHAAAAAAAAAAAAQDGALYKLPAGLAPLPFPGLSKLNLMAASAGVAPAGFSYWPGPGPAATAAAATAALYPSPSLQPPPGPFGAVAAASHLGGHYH
# Procedure, shortened: as §1
# ETV5 = ETV5 (Homo sapiens, UniProt P41161 1-510); details: protein: recombinant; tags: N-terminal GST; dsDNA, one strand shown
# ETV5, sequence (P41161 whole entry): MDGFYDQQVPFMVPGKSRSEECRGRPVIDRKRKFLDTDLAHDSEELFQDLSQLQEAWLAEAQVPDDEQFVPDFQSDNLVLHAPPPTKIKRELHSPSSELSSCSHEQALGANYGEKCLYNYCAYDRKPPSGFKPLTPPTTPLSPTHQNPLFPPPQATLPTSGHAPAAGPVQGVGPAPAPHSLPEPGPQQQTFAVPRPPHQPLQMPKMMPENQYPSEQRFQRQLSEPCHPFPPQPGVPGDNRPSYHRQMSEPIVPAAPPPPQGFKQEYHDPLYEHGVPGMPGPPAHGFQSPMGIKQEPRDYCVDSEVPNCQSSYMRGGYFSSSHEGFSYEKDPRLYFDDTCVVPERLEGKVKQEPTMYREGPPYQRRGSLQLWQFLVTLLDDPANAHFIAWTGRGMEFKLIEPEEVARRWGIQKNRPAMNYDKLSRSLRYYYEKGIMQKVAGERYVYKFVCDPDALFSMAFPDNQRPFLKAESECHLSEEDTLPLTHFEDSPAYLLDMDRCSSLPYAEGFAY
# Procedure, shortened: as §1
# HSF1 = HSF1 (Homo sapiens, UniProt Q00613 1-529); details: protein: recombinant; tags: N-terminal GST; chain copies: 3; dsDNA, one strand shown
# HSF1, sequence (Q00613 whole entry): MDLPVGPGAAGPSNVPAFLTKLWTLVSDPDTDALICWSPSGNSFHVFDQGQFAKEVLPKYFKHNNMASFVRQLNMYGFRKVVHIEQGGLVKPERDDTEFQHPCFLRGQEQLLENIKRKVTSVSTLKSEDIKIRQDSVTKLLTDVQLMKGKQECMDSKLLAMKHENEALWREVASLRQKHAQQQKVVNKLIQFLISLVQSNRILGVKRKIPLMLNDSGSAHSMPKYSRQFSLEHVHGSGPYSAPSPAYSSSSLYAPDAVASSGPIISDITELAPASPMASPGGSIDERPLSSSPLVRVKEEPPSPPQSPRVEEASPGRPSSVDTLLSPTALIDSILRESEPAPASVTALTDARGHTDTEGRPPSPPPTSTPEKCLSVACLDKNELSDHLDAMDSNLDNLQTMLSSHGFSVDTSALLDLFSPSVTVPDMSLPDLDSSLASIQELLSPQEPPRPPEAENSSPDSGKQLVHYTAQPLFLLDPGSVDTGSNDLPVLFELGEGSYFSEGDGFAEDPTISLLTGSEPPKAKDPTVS
# Procedure, shortened: as §1
# SPIC = molecular target: T8, SPIC (Homo sapiens, UniProt Q8N5J4 1-248); details: protein: recombinant; tags: N-terminal GST; dsDNA, one strand shown
# T8 sequence: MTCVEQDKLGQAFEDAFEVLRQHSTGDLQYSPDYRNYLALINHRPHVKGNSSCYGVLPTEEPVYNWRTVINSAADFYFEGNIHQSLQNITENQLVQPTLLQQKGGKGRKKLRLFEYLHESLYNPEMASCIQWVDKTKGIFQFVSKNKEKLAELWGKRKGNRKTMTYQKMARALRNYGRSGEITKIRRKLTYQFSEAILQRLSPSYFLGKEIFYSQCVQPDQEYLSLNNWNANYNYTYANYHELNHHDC
# Procedure, shortened: as §1
# ELF4 = ELF4 (Homo sapiens, UniProt Q99607 1-663); details: protein: recombinant; tags: N-terminal GST; dsDNA, one strand shown
# ELF4, sequence (Q99607 whole entry): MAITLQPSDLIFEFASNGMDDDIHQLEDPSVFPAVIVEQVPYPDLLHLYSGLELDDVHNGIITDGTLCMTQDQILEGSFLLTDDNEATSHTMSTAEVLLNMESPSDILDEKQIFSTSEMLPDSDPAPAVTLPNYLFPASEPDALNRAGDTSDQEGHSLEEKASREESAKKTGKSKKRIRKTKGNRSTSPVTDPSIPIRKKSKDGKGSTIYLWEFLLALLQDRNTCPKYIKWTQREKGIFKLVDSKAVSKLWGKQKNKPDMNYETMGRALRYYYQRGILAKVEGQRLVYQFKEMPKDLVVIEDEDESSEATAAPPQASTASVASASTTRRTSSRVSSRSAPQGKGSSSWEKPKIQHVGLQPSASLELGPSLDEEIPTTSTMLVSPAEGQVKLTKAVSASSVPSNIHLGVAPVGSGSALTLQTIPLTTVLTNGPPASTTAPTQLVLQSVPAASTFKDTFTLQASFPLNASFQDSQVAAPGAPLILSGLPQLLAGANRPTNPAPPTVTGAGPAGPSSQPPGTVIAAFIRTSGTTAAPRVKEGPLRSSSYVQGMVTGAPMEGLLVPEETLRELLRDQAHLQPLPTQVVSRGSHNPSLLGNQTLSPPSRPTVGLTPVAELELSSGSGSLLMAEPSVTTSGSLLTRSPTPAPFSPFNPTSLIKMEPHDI
# Procedure, shortened: as §1
# ELK4 = molecular target: T9, ELK4 (Homo sapiens, UniProt P28324-2 1-405); details: protein: recombinant; tags: N-terminal GST; dsDNA, one strand shown
# T9 sequence: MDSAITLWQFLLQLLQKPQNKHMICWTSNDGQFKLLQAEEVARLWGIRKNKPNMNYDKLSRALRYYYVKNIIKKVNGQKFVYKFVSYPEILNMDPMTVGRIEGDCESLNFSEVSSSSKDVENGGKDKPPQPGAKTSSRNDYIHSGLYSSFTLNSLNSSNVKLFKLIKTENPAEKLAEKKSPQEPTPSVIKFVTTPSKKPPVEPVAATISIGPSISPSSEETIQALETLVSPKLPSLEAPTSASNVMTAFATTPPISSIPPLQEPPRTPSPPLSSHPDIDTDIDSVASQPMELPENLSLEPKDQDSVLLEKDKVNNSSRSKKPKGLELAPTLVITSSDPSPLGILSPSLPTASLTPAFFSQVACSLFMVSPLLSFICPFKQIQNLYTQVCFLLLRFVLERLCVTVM
# Procedure, shortened: as §1
# ETV2 = molecular target: T10, ETV2 (Homo sapiens, UniProt O00321 1-342); details: protein: recombinant; tags: N-terminal GST; dsDNA, one strand shown
# T10 sequence: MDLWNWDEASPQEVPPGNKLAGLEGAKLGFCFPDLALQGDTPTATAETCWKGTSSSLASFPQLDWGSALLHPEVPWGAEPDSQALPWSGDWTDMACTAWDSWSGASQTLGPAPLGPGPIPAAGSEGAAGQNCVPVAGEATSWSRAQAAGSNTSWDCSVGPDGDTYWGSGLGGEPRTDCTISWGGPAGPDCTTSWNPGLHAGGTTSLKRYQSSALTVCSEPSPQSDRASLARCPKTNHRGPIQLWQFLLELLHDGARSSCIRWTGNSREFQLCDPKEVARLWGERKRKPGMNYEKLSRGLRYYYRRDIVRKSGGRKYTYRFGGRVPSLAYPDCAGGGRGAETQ
# Procedure, shortened: as §1
# ELF3 = molecular target: T11, ELF3 (Homo sapiens, UniProt P78545 1-371); details: protein: recombinant; tags: N-terminal GST; dsDNA, one strand shown
# T11 sequence: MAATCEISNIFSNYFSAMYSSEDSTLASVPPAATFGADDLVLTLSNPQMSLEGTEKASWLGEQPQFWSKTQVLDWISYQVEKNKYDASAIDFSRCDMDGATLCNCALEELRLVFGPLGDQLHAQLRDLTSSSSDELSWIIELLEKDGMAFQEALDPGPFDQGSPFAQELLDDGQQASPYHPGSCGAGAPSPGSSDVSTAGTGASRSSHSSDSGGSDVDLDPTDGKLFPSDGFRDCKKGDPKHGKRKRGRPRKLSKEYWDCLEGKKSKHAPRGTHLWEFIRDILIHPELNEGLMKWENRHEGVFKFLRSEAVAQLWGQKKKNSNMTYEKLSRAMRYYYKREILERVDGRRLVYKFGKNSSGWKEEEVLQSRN
# Procedure, shortened: as §1
# CRX = CRX (Homo sapiens, UniProt O43186 1-299); details: protein: recombinant; tags: N-terminal GST; dsDNA, one strand shown
# CRX, sequence (O43186 whole entry): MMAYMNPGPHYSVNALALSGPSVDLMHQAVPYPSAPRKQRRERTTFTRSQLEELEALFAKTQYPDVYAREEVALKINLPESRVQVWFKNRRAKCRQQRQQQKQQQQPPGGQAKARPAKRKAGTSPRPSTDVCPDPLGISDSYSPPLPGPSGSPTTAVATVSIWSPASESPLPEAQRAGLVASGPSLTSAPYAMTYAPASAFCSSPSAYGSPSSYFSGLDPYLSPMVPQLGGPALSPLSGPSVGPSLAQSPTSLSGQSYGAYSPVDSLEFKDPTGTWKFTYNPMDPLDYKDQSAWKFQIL
# Procedure, shortened: as §1
# ETV1 = ETV1 (Homo sapiens, UniProt P50549 1-477); details: protein: recombinant; tags: N-terminal GST; dsDNA, one strand shown
# ETV1, sequence (P50549 whole entry): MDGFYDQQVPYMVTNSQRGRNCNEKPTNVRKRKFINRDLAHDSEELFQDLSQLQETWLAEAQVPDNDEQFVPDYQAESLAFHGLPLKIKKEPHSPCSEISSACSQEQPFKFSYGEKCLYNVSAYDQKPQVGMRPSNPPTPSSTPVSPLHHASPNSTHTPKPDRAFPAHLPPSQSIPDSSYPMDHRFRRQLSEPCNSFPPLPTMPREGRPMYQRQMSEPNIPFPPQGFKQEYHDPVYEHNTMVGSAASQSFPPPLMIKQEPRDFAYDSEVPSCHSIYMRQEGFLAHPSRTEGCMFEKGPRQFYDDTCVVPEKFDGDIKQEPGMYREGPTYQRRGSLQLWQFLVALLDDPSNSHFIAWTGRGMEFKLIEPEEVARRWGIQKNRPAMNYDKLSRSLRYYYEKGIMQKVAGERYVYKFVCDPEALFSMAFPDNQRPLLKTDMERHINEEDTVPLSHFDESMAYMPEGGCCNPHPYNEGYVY
# Procedure, shortened: as §1
sequence,measurement,setting,value
AATTTC,binding signal,FLI1,"1.65 fold enrichment (6-mer frequency, TF over GST control)"
same,binding signal,ELK1,"1.59 fold enrichment (6-mer frequency, TF over GST control)"
same,binding signal,GABPA,"1.75 fold enrichment (6-mer frequency, TF over GST control)"
same,binding signal,ERG,"1.94 fold enrichment (6-mer frequency, TF over GST control)"
same,binding signal,ELF1,"1.6 fold enrichment (6-mer frequency, TF over GST control)"
same,binding signal,EHF,"1.77 fold enrichment (6-mer frequency, TF over GST control)"
same,binding signal,SPI1,"1.47 fold enrichment (6-mer frequency, TF over GST control)"
same,binding signal,SPIB,"1.85 fold enrichment (6-mer frequency, TF over GST control)"
same,binding signal,ELK3,"1.79 fold enrichment (6-mer frequency, TF over GST control)"
same,binding signal,FEV,"1.93 fold enrichment (6-mer frequency, TF over GST control)"
same,binding signal,ETV5,"1.8 fold enrichment (6-mer frequency, TF over GST control)"
same,binding signal,HSF1,"1.89 fold enrichment (6-mer frequency, TF over GST control)"
same,binding signal,SPIC,"1.59 fold enrichment (6-mer frequency, TF over GST control)"
same,binding signal,ELF4,"1.61 fold enrichment (6-mer frequency, TF over GST control)"
same,binding signal,ELK4,"1.6 fold enrichment (6-mer frequency, TF over GST control)"
same,binding signal,ETV2,"1.88 fold enrichment (6-mer frequency, TF over GST control)"
same,binding signal,ELF3,"1.75 fold enrichment (6-mer frequency, TF over GST control)"
same,binding signal,CRX,"1.49 fold enrichment (6-mer frequency, TF over GST control)"
same,binding signal,ETV1,"1.79 fold enrichment (6-mer frequency, TF over GST control)"
